Here are results for 17 compounds from article PMC11062922 (Nature Chemical Biology, 2023).

What all share (design): species or system human, MV4-11 + K-562 + COLO205 + SK-N-BE2 + OVCAR-8
Assay [1] deals with EPHA2. Particulars: read-out: apparent Kd, n = 1.
The test system of assay [2] is HCK. Conditions: read-out: apparent Kd, n = 1.
The subject of assay [3] is PHKG2. Particulars: read-out: apparent Kd, n = 1.
The test system of assay [4] is PRKAA2. Conditions: read-out: apparent Kd, n = 1.
Assay [5] has as its system PRKX. Conditions: read-out: apparent Kd, n = 1.
Assay [6] has as its system SRC. Conditions: read-out: apparent Kd, n = 1.
Assay [7] has as its system YES1. Conditions: read-out: apparent Kd, n = 1.
Assay [8] relates to CSNK1E. Conditions: read-out: apparent Kd, n = 1.
For assay [9], the system named is MAPK10. Conditions: read-out: apparent Kd, n = 1.
For assay [10], the system named is RIOK2. Particulars: read-out: apparent Kd, n = 1.
The test system of assay [11] is ROCK2. Particulars: read-out: apparent Kd, n = 1.
In assay [12] the test system is BUB1. Particulars: read-out: apparent Kd, n = 1.
Assay [13] concerns CSNK1A1. Conditions: read-out: apparent Kd, compound concentrations: 100 nM and 1000 nM (sheet 'Samples'), n = 1.
Assay [14] concerns MAPK8. Conditions: read-out: apparent Kd, compound concentrations: 100 nM and 1000 nM (sheet 'Samples'), n = 1.
Assay [15] deals with MARK2. Particulars: read-out: apparent Kd, n = 1.
Assay [16] relates to CDK17. Particulars: read-out: apparent Kd, compound concentrations: 100 nM and 1000 nM (sheet 'Samples'), n = 1.
The subject of assay [17] is STK16. Particulars: read-out: apparent Kd, compound concentrations: 100 nM and 1000 nM (sheet 'Samples'), n = 1.
The test system of assay [18] is TNIK. Conditions: read-out: apparent Kd, compound concentrations: 100 nM and 1000 nM (sheet 'Samples'), n = 1.
For assay [19], the system named is ADCK1. Conditions: read-out: apparent Kd, n = 1.
For assay [20], the system named is STK3. Particulars: read-out: apparent Kd; compound concentrations: 100 nM and 1000 nM (sheet 'Samples'), CATDS: 1.36866990132516E-2; n = 1.
Setting [21] is: compound concentrations:100 nM and 1000 nM (sheet 'Samples').

Like-named read-outs stand apart in the source and are kept apart here.

Turning to `CN1C[C@@H]2Cn3c(c(C4=C(c5cn(C)c6ccccc56)C(=O)NC4=O)c4ccccc43)C[C@H]2C1.Cl` [RO0320234-001], the potency estimated from few doses is 59.7 nM in assay [1] (setting [21]); 317 nM in assay [2] (setting [21]); 2180 nM in [3] (setting [21]); 448 nM in assay [4] (setting [21]); 925 nM in [5] (setting [21]); 120 nM in [6] (setting [21]). Besides, in assay [7] (setting [21]), the potency estimated from few doses is 97.8 nM.
For `Clc1cc(Cl)cc(Nc2ccnc(Nc3cc(Cl)cc(Cl)c3)n2)c1` [GSK175726A], the potency estimated from few doses was 64 nM in assay [1] (compound concentrations: 100 nM and 1000 nM (sheet 'Samples'), CATDS: 3.0586231323348499E-2); 316 nM in [2] (compound concentrations: 100 nM and 1000 nM (sheet 'Samples'), CATDS: 1.3478571983596799E-2); 1680 nM in assay [3] (compound concentrations: 100 nM and 1000 nM (sheet 'Samples'), CATDS: 8.5028793142563602E-3); 618 nM in assay [4] (compound concentrations: 100 nM and 1000 nM (sheet 'Samples'), CATDS: 1.07442997812795E-2); 722 nM in assay [5] (compound concentrations: 100 nM and 1000 nM (sheet 'Samples'), CATDS: 1.0278626389666701E-2); 90.3 nM in [6] (compound concentrations: 100 nM and 1000 nM (sheet 'Samples'), CATDS: 2.4757216834404398E-2). Moreover, the potency estimated from few doses in [7] (compound concentrations: 100 nM and 1000 nM (sheet 'Samples'), CATDS: 2.3154900781863899E-2) was 101 nM.
In the case of `Cc1cccc(-c2nc(Nc3ccncc3)c3sccc3n2)n1` [GW869641X], the potency estimated from few doses in assay [8] (setting [21]) was 418 nM; in assay [9] (setting [21]), 1140 nM.
For `NCCNS(=O)(=O)c1ccc(-c2ccnc3[nH]ccc23)cc1` [GSK977617A], the potency estimated from few doses in [1] (setting [21]) is 441 nM; in [2] (setting [21]), 765 nM; in assay [4] (setting [21]) it was 721 nM; in assay [5] (setting [21]), 487 nM; in assay [10] (setting [21]), 1170 nM; in assay [11] (setting [21]), 97.3 nM. The potency estimated from few doses in [6] (setting [21]) is 589 nM; in [7] (setting [21]), 518 nM.
In the case of `CCOC(=O)N1CCC(n2cnc(-c3ccc(F)cc3)c2-c2ccnc(N)n2)CC1` [SB-219952], the potency estimated from few doses was 1170 nM in [12] (compound concentrations: 100 nM and 1000 nM (sheet 'Samples'), CATDS: 8.9704944978388403E-3); 44.2 nM in assay [13] (CATDS: 5.7270515376472299E-2); 27.3 nM in assay [8] (compound concentrations: 100 nM and 1000 nM (sheet 'Samples'), CATDS: 8.1899018563860101E-2); 726 nM in [1] (compound concentrations: 100 nM and 1000 nM (sheet 'Samples'), CATDS: 1.0740036537242301E-2); 814 nM in assay [2] (compound concentrations: 100 nM and 1000 nM (sheet 'Samples'), CATDS: 1.02495423413253E-2); 69 nM in assay [9] (compound concentrations: 100 nM and 1000 nM (sheet 'Samples'), CATDS: 4.1731696442012502E-2). The potency estimated from few doses is 1210 nM in assay [14] (CATDS: 8.8818893864712808E-3); 1120 nM in assay [15] (compound concentrations: 100 nM and 1000 nM (sheet 'Samples'), CATDS: 9.1119285329163396E-3); 916 nM in assay [3] (compound concentrations: 100 nM and 1000 nM (sheet 'Samples'), CATDS: 9.7897546431884499E-3); 698 nM in assay [4] (compound concentrations: 100 nM and 1000 nM (sheet 'Samples'), CATDS: 1.0917376994103299E-2); 802 nM in assay [6] (compound concentrations: 100 nM and 1000 nM (sheet 'Samples'), CATDS: 1.0314047860945599E-2); 755 nM in assay [7] (compound concentrations: 100 nM and 1000 nM (sheet 'Samples'), CATDS: 1.05685479515238E-2).
In the case of `COc1ccc(Nc2ncc(C#N)c(Nc3ccccc3C(N)=O)n2)cc1N1CCN(C)CC1.Cl` [GSK1558669A], the potency estimated from few doses is 1300 nM in [12] (compound concentrations: 100 nM and 1000 nM (sheet 'Samples'), CATDS: 6.2718506729186104E-3); 789 nM in [16] (CATDS: 6.8555901877920197E-3); 417 nM in assay [2] (compound concentrations: 100 nM and 1000 nM (sheet 'Samples'), CATDS: 7.9271656911812094E-3); 783 nM in assay [9] (compound concentrations: 100 nM and 1000 nM (sheet 'Samples'), CATDS: 6.8664179629566802E-3); 289 nM in assay [15] (compound concentrations: 100 nM and 1000 nM (sheet 'Samples'), CATDS: 8.7535455285316904E-3); 15.3 nM in [4] (compound concentrations: 100 nM and 1000 nM (sheet 'Samples'), CATDS: 3.3781833346765697E-2). Also, the potency estimated from few doses is 1000 nM in [10] (compound concentrations: 100 nM and 1000 nM (sheet 'Samples'), CATDS: 6.5501119131463198E-3); 1570 nM in [17] (CATDS: 6.09253969178725E-3); 1210 nM in assay [18] (CATDS: 6.3415403729181101E-3); 318 nM in assay [7] (compound concentrations: 100 nM and 1000 nM (sheet 'Samples'), CATDS: 8.5191429755921595E-3).
Consider `CN(c1ccc(NC(=O)Nc2cccc(Cl)c2)cc1)c1ccnc(N)n1.Cl` [GW830707A], for which the potency estimated from few doses in assay [1] (compound concentrations: 100 nM and 1000 nM (sheet 'Samples'), CATDS: 2.1264502158694101E-2) is 44.8 nM; in assay [11] (compound concentrations: 100 nM and 1000 nM (sheet 'Samples'), CATDS: 3.3185939241444598E-2) it was 16.9 nM; in assay [6] (compound concentrations: 100 nM and 1000 nM (sheet 'Samples'), CATDS: 2.2534153996718501E-2), 38.6 nM; in assay [7] (compound concentrations: 100 nM and 1000 nM (sheet 'Samples'), CATDS: 2.3597692911318701E-2), 34.5 nM.
Regarding `Cl.ON=C1CCc2cc(-c3nc(C4CCNCC4)[nH]c3-c3ccncc3)ccc21` [SB-614067-R], in [8] (setting [21]), the potency estimated from few doses was 1190 nM.
Turning to `Cl.Cl.NCC(C(=O)Nc1cc(Br)c(-c2ccnc3[nH]ccc23)s1)c1ccccc1.NCC(C(=O)Nc1cc(Br)c(-c2ccnc3[nH]ccc23)s1)c1ccccc1` (centres unmarked) [GSK1269851A], the potency estimated from few doses in assay [12] (setting [21]) was 2170 nM; in assay [1] (setting [21]), 505 nM; in [2] (setting [21]), 554 nM; in [3] (setting [21]), 2300 nM; in assay [4] (setting [21]), 1130 nM; in assay [5] (setting [21]), 1890 nM. Also, the values for the potency estimated from few doses in assay [11] (setting [21]), in [6] (setting [21]) and in assay [7] (setting [21]) were 1330 nM, 523 nM and 378 nM, respectively.
As for `Fc1ccc(-c2c(-c3ccncc3)[nH]c3cccnc23)cc1` [RO1153853-000], the potency estimated from few doses is 1690 nM in assay [12] (compound concentrations: 100 nM and 1000 nM (sheet 'Samples'), CATDS: 4.9666048128405298E-2); 274 nM in [8] (compound concentrations: 100 nM and 1000 nM (sheet 'Samples'), CATDS: 9.9990073063758705E-2).
`CCn1c(-c2nonc2N)nc2c(C#CC(C)(C)O)nc(O[C@@H](CN)c3ccccc3)cc21.O=C(O)C(F)(F)F` [GSK1007102B]: the figures for the potency estimated from few doses in assay [19] (setting [21]), in assay [15] (setting [21]) and in assay [11] (setting [21]) were 788 nM, 173 nM and 1670 nM, respectively.
Turning to `Nc1nc(Nc2ccccc2)cc(-c2ccc3c(N)n[nH]c3c2)n1` [GSK2225749A], in assay [12] (setting [21]), the potency estimated from few doses is 1900 nM.
Take `CN(C)CCNC(=O)Nc1ccc(N(C)c2ccnc(Nc3ccc(CS(C)(=O)=O)cc3)n2)cc1.Cl` [GW830900A]: in [19] (setting [21]), the potency estimated from few doses is 88.9 nM.
For the compound `CCN(CC)Cc1ccc(Nc2nccc(-c3cnn4ncccc34)n2)cc1` [GW780056X], the potency estimated from few doses was 1200 nM in assay [19] (compound concentrations: 100 nM and 1000 nM (sheet 'Samples'), CATDS: 2.0575256748511801E-2); 1030 nM in [16] (CATDS: 2.15986885679498E-2); 72.1 nM in assay [8] (compound concentrations: 100 nM and 1000 nM (sheet 'Samples'), CATDS: 7.3916034222461E-2); 371 nM in assay [9] (compound concentrations: 100 nM and 1000 nM (sheet 'Samples'), CATDS: 3.1976328377255003E-2); 1050 nM in assay [14] (CATDS: 2.1413758236852699E-2).
For `CS(=O)(=O)Nc1ccc(-c2ccnc3[nH]ccc23)cc1` [GSK993273A], the potency estimated from few doses in assay [10] (setting [21]) was 1670 nM.
In the case of `O=C(O)C(F)(F)F.O=c1[nH]ccc2nc(N[C@@H]3CCNC3)nc(Nc3ccc4c(c3)S(=O)(=O)CC4)c12` [GSK2181306A], the potency estimated from few doses in assay [19] (compound concentrations: 100 nM and 1000 nM (sheet 'Samples'), CATDS: 1.2751360912585E-2) was 448 nM; in assay [16] (CATDS: 9.5654152520578493E-3), 979 nM; in assay [13] (CATDS: 1.4603210367733301E-2), 330 nM; in [15] (compound concentrations: 100 nM and 1000 nM (sheet 'Samples'), CATDS: 1.1093040316995199E-2), 635 nM; in [3] (compound concentrations: 100 nM and 1000 nM (sheet 'Samples'), CATDS: 1.09538750738594E-2), 657 nM; in assay [10] (compound concentrations: 100 nM and 1000 nM (sheet 'Samples'), CATDS: 8.1231795228866102E-3), 1810 nM. The potency estimated from few doses was 1130 nM in assay [17] (CATDS: 9.1549687714340792E-3), 381 nM in assay [20] and 467 nM in [18] (CATDS: 1.2529799183739801E-2).
In the case of `c1ccc(-c2n[nH]cc2Nc2ccnc3ccccc23)nc1` [GW694077X], the potency estimated from few doses is 2030 nM in assay [13] (CATDS: 2.3053021042780501E-2); 1790 nM in assay [8] (compound concentrations: 100 nM and 1000 nM (sheet 'Samples'), CATDS: 2.3726321551731398E-2); 1880 nM in [14] (CATDS: 2.3443095841232799E-2); 683 nM in assay [10] (compound concentrations: 100 nM and 1000 nM (sheet 'Samples'), CATDS: 3.1389541451057497E-2).
